# From PubChem BioAssay (EPA / NIEHS)
# Records with an inconclusive call do not appear. Active and inactive are the calls of the source. Rule for the calls, unless noted: active = hit-call score of the fitted dose curve at least 0.9, where 1 is the maximum; inactive = score below 0.9.
# Experiments:
# [1] = molecular target: Transcription factor E2F1 (Homo sapiens) (UniProt Q01094); test: ATG_E2F_CIS: Attagene CIS-FACTORIAL HepG2 Assay for human E2F Transcription Factor 1 (AID 2282935); conditions: HepG2 Attagene cis-reporter, E2F reporter RNA transcripts; actives raise or lower the signal
# Sequence of Transcription factor E2F1 (Homo sapiens) (Q01094 whole entry, looked up): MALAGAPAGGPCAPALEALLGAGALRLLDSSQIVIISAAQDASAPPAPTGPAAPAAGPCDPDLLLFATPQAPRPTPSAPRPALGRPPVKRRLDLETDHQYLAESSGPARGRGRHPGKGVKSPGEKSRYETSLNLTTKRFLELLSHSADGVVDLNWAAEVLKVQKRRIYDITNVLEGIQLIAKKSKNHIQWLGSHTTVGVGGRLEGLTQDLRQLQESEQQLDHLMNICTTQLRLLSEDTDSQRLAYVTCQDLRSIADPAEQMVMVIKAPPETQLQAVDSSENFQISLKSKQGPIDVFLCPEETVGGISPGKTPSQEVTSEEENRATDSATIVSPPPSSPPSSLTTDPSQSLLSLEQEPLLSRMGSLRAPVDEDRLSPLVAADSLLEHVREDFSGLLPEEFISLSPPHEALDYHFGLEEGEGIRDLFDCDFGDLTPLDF
# Method in brief: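 Gain or loss of reporter transcript, fitted against DMSO, reflects E2F1-driven transcription. Transiently transfected HepG2 dosed 24 h before RNA isolation. Quantified by fluorescent RT-PCR products separated by capillary electrophoresis.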
# [2] = ATG_RORE_CIS: Attagene CIS-FACTORIAL HepG2 Assay for human RAR-related Orphan Receptor Element (RORE) (AID 2282959); conditions: HepG2 Attagene cis-factorial RORE reporter, mRNA; actives raise or lower the signal
# Method in brief: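 HepG2 cells carrying transiently transfected cis-regulated reporter units; RORE-driven reporter mRNA quantified 24 h post-dosing by RT-PCR, 6-FAM primer extension, HpaI digestion and capillary electrophoresis. Bidirectional fit versus DMSO.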
# [3] = molecular target: Bile acid receptor (Homo sapiens) (UniProt Q96RI1); test: ATG_FXR_TRANS: Attagene TRANS-FACTORIAL HepG2 Assay for Farnesoid X Receptor (FXR) (AID 2282979; active = hit-call score of the fitted dose curve at least 0.9, where 1 is the maximum;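 note: hits raise reporter mRNA above DMSO so AC50 marks FXR activation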); conditions: HepG2 Attagene TRANS FXR-GAL4 reporter transcription
# Sequence of Bile acid receptor (Homo sapiens) (Q96RI1 whole entry, looked up, the tested form may be a part): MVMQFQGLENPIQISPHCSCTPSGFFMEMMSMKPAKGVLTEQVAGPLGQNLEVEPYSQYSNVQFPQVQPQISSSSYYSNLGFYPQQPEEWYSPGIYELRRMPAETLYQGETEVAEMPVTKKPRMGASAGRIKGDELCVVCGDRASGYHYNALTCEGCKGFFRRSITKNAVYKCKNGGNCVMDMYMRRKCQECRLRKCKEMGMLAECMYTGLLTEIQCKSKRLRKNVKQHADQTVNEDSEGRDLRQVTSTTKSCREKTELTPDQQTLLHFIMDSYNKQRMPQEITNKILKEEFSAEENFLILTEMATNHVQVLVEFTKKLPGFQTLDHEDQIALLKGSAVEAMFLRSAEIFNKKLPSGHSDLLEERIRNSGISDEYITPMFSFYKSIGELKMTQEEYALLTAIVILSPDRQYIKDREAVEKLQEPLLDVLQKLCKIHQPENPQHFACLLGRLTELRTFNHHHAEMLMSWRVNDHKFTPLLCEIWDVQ
# Method in brief: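 HepG2 cells were transiently transfected with GAL4-UAS reporters driven by chimeric NR-Gal4 proteins and dosed for 24 h. Reporter mRNA was quantified by RT-PCR, fluorescent labelling, HpaI digestion and capillary electrophoresis, with gain of signal scored versus DMSO.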
# [4] = molecular target: Hepatocyte nuclear factor 4-alpha (Homo sapiens) (UniProt P41235); test: ATG_HNF4a_TRANS: Attagene TRANS-FACTORIAL HepG2 Assay for human Hepatocyte Nuclear Factor 4 alpha (HNF4a) (AID 2282982; active = hit-call score of the fitted dose curve at least 0.9, where 1 is the maximum); conditions: HepG2 HNF4a transactivation reporter, mRNA readout
# Sequence of Hepatocyte nuclear factor 4-alpha (Homo sapiens) (P41235 whole entry, looked up, the tested form may be a part): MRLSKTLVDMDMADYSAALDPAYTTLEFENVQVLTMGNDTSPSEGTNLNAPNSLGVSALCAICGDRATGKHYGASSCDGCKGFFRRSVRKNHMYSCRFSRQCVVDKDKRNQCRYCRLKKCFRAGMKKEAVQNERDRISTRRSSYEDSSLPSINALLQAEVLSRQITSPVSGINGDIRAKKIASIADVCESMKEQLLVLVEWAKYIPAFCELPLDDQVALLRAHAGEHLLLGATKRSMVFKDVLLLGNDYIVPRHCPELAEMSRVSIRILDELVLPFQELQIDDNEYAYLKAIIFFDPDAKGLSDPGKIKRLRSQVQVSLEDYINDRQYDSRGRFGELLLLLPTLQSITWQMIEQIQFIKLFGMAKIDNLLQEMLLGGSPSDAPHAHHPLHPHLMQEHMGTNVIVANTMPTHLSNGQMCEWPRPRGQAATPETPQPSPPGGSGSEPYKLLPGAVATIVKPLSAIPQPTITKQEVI
# Method in brief: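 Activity of an exogenous HNF4a–Gal4 fusion scored as induced GAL4-UAS reporter transcripts after 24 h chemical exposure of transfected human HepG2 cells. Read-out via RT-PCR with 6-FAM labelling and capillary electrophoresis; rise over DMSO baseline.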
# [5] = ATG_M_06_TRANS: Attagene TRANS-FACTORIAL HepG2 Assay for M06 Transcription Factor (Internal Marker) (AID 2282983; active = hit-call score of the fitted dose curve at least 0.9, where 1 is the maximum); conditions: HepG2 Attagene TRANS M06 internal marker reporter
# Method in brief: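 mRNA levels of a reporter transcript, quantified as FAM fluorescence on capillary electrophoresis, served as readout. HepG2 cells expressing exogenous GAL4-chimera reporter constructs were exposed for 24 h. Gain of signal over DMSO was evaluated.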
# [6] = molecular target: human RAR-related Orphan Receptor beta (RORb), RORB (gene 6096) (UniProt Q92753); test: ATG_RORb_TRANS: Attagene TRANS-FACTORIAL HepG2 Assay for human RAR-related Orphan Receptor beta (RORb) (AID 2283010; active = hit-call score of the fitted dose curve at least 0.9, where 1 is the maximum)
# Sequence of human RAR-related Orphan Receptor beta (RORb), RORB (gene 6096) (Q92753 whole entry, looked up, the tested form may be a part): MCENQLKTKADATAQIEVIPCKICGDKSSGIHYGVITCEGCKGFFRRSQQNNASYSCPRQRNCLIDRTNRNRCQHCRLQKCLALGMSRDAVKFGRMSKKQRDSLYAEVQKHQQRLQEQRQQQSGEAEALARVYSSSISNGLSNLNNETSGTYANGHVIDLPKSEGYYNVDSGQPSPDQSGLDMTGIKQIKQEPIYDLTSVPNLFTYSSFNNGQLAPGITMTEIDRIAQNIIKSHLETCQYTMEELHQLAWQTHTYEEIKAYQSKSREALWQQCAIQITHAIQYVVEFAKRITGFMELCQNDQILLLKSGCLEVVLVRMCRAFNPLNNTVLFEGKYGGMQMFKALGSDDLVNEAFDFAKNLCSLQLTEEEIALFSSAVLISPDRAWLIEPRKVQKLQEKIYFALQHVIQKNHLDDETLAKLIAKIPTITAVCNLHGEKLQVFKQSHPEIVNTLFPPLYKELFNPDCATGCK
# Method in brief: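 Read-out is reporter mRNA induction, quantified by RT-PCR with fluorescent capillary electrophoresis, 24 h post-dose in transiently transfected HepG2 expressing exogenous NR-Gal4 chimera. Activity fitted upward versus DMSO.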
# [7] = CCTE_Shafer_MEA_acute_per_network_burst_electrodes_number_mean: CCTE's Neural Acute Assay for Mean Number of Electrodes in a Network Burst, Shafer Lab (AID 2284021);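 note: curves fitted for decreases only so hits reduce electrodes per burst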
# Method in brief: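 Rat primary cortical neurons on 48-well MEAs, DIV 13 or 15, were treated at 0.03-40 uM. Spikes were detected at 8x rms noise and recorded at 37 C. The mean electrodes per network burst in a 40 min exposure recording was expressed as percent change from a 40 min baseline.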
# [8] = CCTE_Shafer_MEA_acute_network_burst_percentage: CCTE's Neural Acute Assay for Percentage of Network Bursts, Shafer Lab (AID 2284022);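 note: curves fitted for loss so actives lower network burst percentage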
# Method in brief: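 Rat primary cortical neuron networks on 48-well MEA plates, DIV 13 or 15, treated acutely with compound (0.03-40 uM, at least three wells). Percent of spikes within network bursts compared between 40-min recordings before and during exposure at 37 C, expressed as percent change.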
# [9] = CCTE_Shafer_MEA_acute_cross_correlation_area: CCTE's Neural Acute Assay for Area of Cross Correlation, Shafer Lab (AID 2284024);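 note: curves fitted for loss of cross-correlation area so actives lower synchrony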
# Method in brief: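 Rat primary cortical neurons on 48-well MEA, DIV 13 or 15; compounds 0.03-40 uM. Baseline and post-exposure 40 min recordings at 37 C; percent change in area under pooled inter-electrode cross-correlation near zero lag, relative to DMSO.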
# [10] = CCTE_Shafer_MEA_acute_cross_correlation_HWHM: CCTE's Neural Acute Assay for Cross Correlation at Half Width at Half Maximum, Shafer Lab (AID 2284026);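 note: spontaneous network firing of rat primary cortical neurons on multiwell microelectrode arrays; percent change per well from pre-dose baseline in spike cross-correlogram half width; hits are a decrease in cross-correlogram half width relative to DMSO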
# Method in brief: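 Rat primary cortical neurons on 48-well MEA plates; 40-min baseline and 40-min post-exposure recordings at 37 C on DIV 13 or 15, compounds 0.03-40 uM. Spikes detected at 8x rms noise; percent change in cross-correlogram HWHM per well vs baseline.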
# [11] = CCTE_Shafer_MEA_acute_LDH: CCTE's Lactate Dehydrogenase Assay for Cytotoxicity in the Neural Acute Assay, Shafer Lab (AID 2284086; active = hit-call score of the fitted dose curve at least 0.9, where 1 is the maximum;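 note: active means LDH release rises above DMSO vehicle level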)
# Method in brief: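 LDH released during 40 min compound exposure of primary rat cortical cultures, quantified by absorbance at 490 nm in collected medium. Fitting direction positive versus DMSO vehicle.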
# [12] = CCTE_Shafer_MEA_acute_AB: CCTE's Alamar Blue Assay for Cytotoxicity in the Neural Acute Assay, Shafer Lab (AID 2284069; active = hit-call score of the fitted dose curve at least 0.9, where 1 is the maximum;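 note: active compounds lower the viability signal compared with DMSO wells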)
# Method in brief: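 Primary rat cortical neurons on MEA plates, exposed acutely after baseline recording on day 13 or 15 post-plating. Viability by CellTiter Blue resazurin reduction (1:6 reagent dilution), fluorescence 544/590 nm; loss of signal versus DMSO.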
# [13] = CCTE_Harrill_HTTr_CellCount_MCF7: CCTE's Cell Proliferation Assessment for the High-Throughput Transcriptomics (HTTr) Platform, Harrill Lab (AID 2284012; active = hit-call score of the fitted dose curve at least 0.9, where 1 is the maximum;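 note: cells exposed to compound for six hours; intended direction is loss of nuclei count meaning fewer cells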)
# Method in brief: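 Cell count from high-content imaging of Hoechst-labeled nuclei serves as viability/growth readout. Chemicals were applied to MCF-7 cells in eight concentrations for six hours, with fitting in both directions relative to DMSO.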
# [14] = ATG_GRE_CIS: Attagene CIS-FACTORIAL HepG2 Assay for human Glucocorticoid Response Elements (GRE) (AID 2282947); conditions: HepG2 GRE cis-reporter, Attagene multiplex mRNA; actives raise or lower the signal
# Method in brief: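 Reporter transcripts read by RT-PCR with capillary electrophoresis fluorescence after a 24 h chemical exposure of HepG2 cells transiently transfected with multiple cis-element reporter units. Gain or loss fitted against DMSO.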
# [15] = ACEA_ER_AUC_viability: ACEA Biosciences xCELLigence Real-Time Cell Analysis on Estrogen Receptor Agonism for Viability (AID 2283782; active = hit-call score of the fitted dose curve at least 0.9, where 1 is the maximum;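 note: hit means loss of impedance signal meaning reduced cell growth or viability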)
# Method in brief: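 Viability endpoint: reduced impedance area under the curve relative to DMSO, recorded by real-time electrode sensing over ~80 h of continuous exposure. Duplicate plates of T47D in hormone-depleted medium; eight concentrations, 1:4 dilutions, 100 uM maximum.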
smiles,measurement,setting,value
CC1=CCCC(C)(C)C12CCC(C)O2 (stereo unspecified),outcome,[1],inactive
same,outcome,[2],inactive
same,outcome,[3],inactive
same,outcome,[4],inactive
same,outcome,[5],inactive
same,outcome,[6],inactive
COc1ccc(C(=O)c2ccccc2O)c(O)c1,outcome,[7],inactive
same,AC50,[8],0.003 µM (active)
same,AC50,[9],20.3 nM (active)
same,outcome,[10],inactive
same,outcome,[11],inactive
CCC[Si](OC(C)=O)(OC(C)=O)OC(C)=O,outcome,[7],inactive
same,outcome,[8],inactive
same,AC50,[9],72 nM (active)
same,outcome,[10],inactive
same,outcome,[12],inactive
same,outcome,[11],inactive
CC(=O)O[C@]1(C(C)=O)CC[C@H]2[C@@H]3C=C(C)C4=CC(=O)CC[C@]4(C)[C@H]3CC[C@@]21C,outcome,[13],inactive
CN(C)CCC(c1ccc(Cl)cc1)c1ccccn1 (stereo unspecified),outcome,[1],inactive
same,outcome,[14],inactive
same,outcome,[2],inactive
same,outcome,[15],inactive
same,AC50,[7],3.59 µM (active)
same,AC50,[8],22.8 µM (active)
same,outcome,[9],inactive
same,outcome,[12],inactive
same,outcome,[11],inactive
Cc1c(C(N)=O)cc([N+](=O)[O-])cc1[N+](=O)[O-],outcome,[7],inactive
same,outcome,[8],inactive
same,outcome,[9],inactive
same,outcome,[10],inactive
same,outcome,[12],inactive
same,outcome,[11],inactive
CC1=C(CC=O)C(C)(C)CCC1,outcome,[2],inactive
same,outcome,[5],inactive
same,outcome,[6],inactive
